Compound activity: PubChem, several laboratories
Most compounds without a hit are left out; they make up all but 5.4% or so of the library.
PP1 counter: counter-screen for PP5 inhibitors: inhibitors of human PP1-alpha. inhibition, % at 6.7 µM. P62136. actives 0.9% (n = 320,000). purified PP1alpha, OMFP fluorescence. AID 2235;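 active means inhibition above the mean inhibition of all tested compounds plus 3 SD, computed separately for each screening campaign, cut at about 15% in these data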
PP5 primary: blocks human protein phosphatase 5 activity. P53041. purified PP5c, OMFP substrate fluorescence. inhibition, % at 6.7 µM. actives 0.18% (n = 320,000). AID 1987;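 active means inhibition above the campaign's mean inhibition across all tested compounds plus 3 SD, cut at about 9.5% in these data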;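 further: 0% = DMSO only and 100% = 100 µM cantharidin control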
Target sequence (P53041 whole entry, looked up): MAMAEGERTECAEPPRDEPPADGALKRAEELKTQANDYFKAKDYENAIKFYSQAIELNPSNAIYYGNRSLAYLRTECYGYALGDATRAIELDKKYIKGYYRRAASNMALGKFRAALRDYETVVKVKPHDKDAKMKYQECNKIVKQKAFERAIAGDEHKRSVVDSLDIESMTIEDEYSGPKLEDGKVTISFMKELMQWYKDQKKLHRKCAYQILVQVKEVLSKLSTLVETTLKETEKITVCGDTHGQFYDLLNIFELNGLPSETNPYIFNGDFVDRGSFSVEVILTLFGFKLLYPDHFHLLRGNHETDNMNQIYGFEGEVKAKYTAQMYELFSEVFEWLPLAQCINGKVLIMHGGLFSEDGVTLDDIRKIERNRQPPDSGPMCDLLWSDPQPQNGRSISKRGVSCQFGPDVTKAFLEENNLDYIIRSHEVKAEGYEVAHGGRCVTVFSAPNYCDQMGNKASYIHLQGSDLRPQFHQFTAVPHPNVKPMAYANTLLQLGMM
Calb FLC: C. albicans growth modulation with fluconazole; C. albicans CaCi-2 (fluconazole-resistant clinical isolate) + fluconazole, Alamar Blue growth, 48 h; growth inhibition, % (concentration not given with the values); actives 0.57% (n = 300,000); AID 1979;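 active means growth inhibition above about 58% in most replicates, limit read from the data, passing the limit was not always enough; inconclusive means exactly half the replicates above a set limit; inactive means most replicates below a set limit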;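 further: all wells also contain fluconazole at 8 µg/ml as a sub-toxic cotreatment; 0% = median of DMSO wells and 100% = median of geldanamycin control wells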
ALR H2O2 inh: blocks human ALR sulfhydryl oxidase activity; P55789; purified ALR, DTT oxidation, H2O2 HRP-luminol luminescence; inhibition, % (concentration not given with the values); actives 3.8% (n = 290,000); AID 485317;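 active means mean replicate inhibition above about 79%, with every replicate also reaching it, limit read from the data; inconclusive means only one of the two criteria met; inactive means mean below limit and not every replicate reaching it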
Target sequence (P55789 whole entry, looked up): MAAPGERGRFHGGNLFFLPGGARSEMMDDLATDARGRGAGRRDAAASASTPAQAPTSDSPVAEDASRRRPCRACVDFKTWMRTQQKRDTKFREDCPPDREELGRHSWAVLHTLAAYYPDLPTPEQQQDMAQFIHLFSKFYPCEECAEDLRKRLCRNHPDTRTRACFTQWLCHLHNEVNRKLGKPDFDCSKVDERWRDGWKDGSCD
CSC inhib: cancer stem cell inhibition | inhibition, % at 7.5 µM | actives 1.1% (n = 300,000) | cancer stem cell-like cells viability, luminescence; in the data active means inhibition above about 75%; inconclusive means no clear call, values can overlap the other calls; tested in HMLE shEcad cells
PP5 conf: PP5 (human) inhibition, confirmation; AID 2331; inhibition, % at 6.7 µM; Purified PP5, fluorogenic phosphatase substrate, fluorescence; shares compounds with PP5 primary; actives 22% (n = 460); in the data active means inhibition above about 9.5%
PP1 counter 3x: inhibits human PP1 phosphatase in PP5 counter-screen; shares compounds with PP5 primary; actives 4% (n = 460); PP1 enzyme, fluorescent phosphatase substrate; inhibition, % at 6.7 µM; in the data active means inhibition above about 16%
Numbers without * were called inactive; ? = inconclusive; / = no result given.

SMILES | PP1 counter | PP5 primary | Calb FLC | ALR H2O2 inh | CSC inhib | others
Cc1c(C(=O)NC2CC2)oc2ccccc12 | -1.8 | -0.9 | / | -2.4 | -3.7
O=C(Nc1ccc(-c2nc3ccccc3o2)cc1)c1ccc(N2CCOCC2)c([N+](=O)[O-])c1 | -4.7 | -0.8 | 0.6 | -0.5 | 7.1
COc1ccc2oc3ccccc3c(=O)c2c1 | 1.6 | 2.5 | -9.9 | -2.7 | 4.1
O=S(=O)(Nc1ccc(N=Nc2ccc(O)c3ccccc23)cc1)c1ccccc1 | 5.4 | 7.3 | -4.5 | -12.0 | 79.2*
COCCCNc1nc2c(-c3ccc(Cl)cc3)nnn2c2ccccc12 | 1.6 | 0.1 | -0.9 | -12.7 | 3.8
CCOc1ccc(C2=Nn3c(nnc3-c3ccccc3OC)SC2)cc1 | 1.4 | 3.2 | ? | / | -1.0
COc1cccc(-c2csc(N3CCN(CC(=O)Nc4ccc5c(c4)OCO5)CC3)n2)c1 | 0.9 | 2.1 | -13.8 | / | -10.6
O=C(NCCNC(=O)c1ccccn1)c1ccc(Cl)cc1 | -0.2 | 0.5 | 2.0 | 1.8 | -0.8
O=C(Nc1ccc(Cl)c(Cl)c1)c1ccc(Cn2cc(Cl)cn2)cc1 | / | / | 40.2 | / | /
COc1ccc(-c2csc(C)n2)cc1Br | 6.5 | 0.1 | 0.5 | / | 8.0
C=C(C)C(=O)Nc1cccc(C2=NOC3(C2)C[C@@H](C(N)=O)N(C(=O)c2cc([N+](=O)[O-])cc([N+](=O)[O-])c2)C3)c1 (stereo partly drawn) | 2.8 | 4.9 | 12.3 | / | 0.3
CCOc1ccccc1N=Cc1c(O)c2ccccc2oc1=O | -0.2 | 1.3 | -3.7 | -2.7 | -17.6
Clc1ccc(-c2nnc(-c3ccccc3)c(-c3c[nH]c4ccccc34)n2)cc1 | -6.6 | -0.6 | -9.7 | -3.7 | -8.4
CCC(C)NC(=O)c1cc(C)no1 (stereo not drawn) | -5.0 | 0.1 | ? | -0.8 | -6.4
O=C(Nc1ccccc1F)c1ccc(Cn2cc(Cl)cn2)cc1 | 1.5 | 2.4 | -5.4 | 99.7* | 11.0
Cc1cccc(N=C2NC(=O)S/C2=C\c2ccco2)c1 | 9.0 | 4.4 | 8.6 | -6.3 | -2.8
COc1cccc(C(C[N+](=O)[O-])c2c(C)[nH]n(-c3ccccc3)c2=O)c1 (stereo not drawn) | 2.2 | 12.0* | -19.7 | -27.2 | -12.2 | PP5 conf=-0.7;PP1 counter 3x=-1.9
CC1(C)CC(Nc2ccc(Nc3ccccc3)cc2)CC(C)(C)N1 | / | / | -0.3 | 99.0* | 7.0
CC(C)(C)OC(=O)NCCCCCNC(=O)c1[nH]cnc1C(=O)N[C@@H](CCCCNC(=O)OC(C)(C)C)C(=O)OC(C)(C)C | 6.2 | 13.1* | 21.1 | -5.8 | 12.3 | PP5 conf=5.4;PP1 counter 3x=5.8
CCCCOc1ccc(C(=O)Nc2ccc(N3CCN(C(C)=O)CC3)cc2)cc1 | -7.4 | 11.8* | -10.0 | -25.6 | 8.1 | PP5 conf=-4.5;PP1 counter 3x=-3.6
C[C@H](NC(=O)c1nc[nH]c1C(=O)N[C@@H](CCCCNC(=O)OC(C)(C)C)C(=O)OC(C)(C)C)C(=O)OC(C)(C)C | 7.9 | 9.6* | 25.2 | -8.4 | -3.8 | PP5 conf=5.3;PP1 counter 3x=5.7
COc1cc(OC)c(OC)cc1/C=N/Nc1nc2ccccc2[nH]1 | -0.7 | 3.1 | -6.5 | 3.7 | -14.7
COc1ccccc1N1CCN(C(=O)c2ccc(COc3cccc4c3OC(C)(C)C4)cc2)CC1 | 2.0 | 11.7* | -1.2 | 0.1 | 61.5 | PP5 conf=2.2;PP1 counter 3x=0.5
O=C(Cn1c(C(F)(F)F)nc2ccccc21)c1ccc(F)cc1 | -0.3 | -7.9 | -0.3 | 92.3* | 1.7
O=C(Nc1ccc(C(O)(C(F)(F)F)C(F)(F)F)cc1)c1ccc(Cl)c([N+](=O)[O-])c1 | 4.6 | 11.1* | -1.3 | 31.7 | 87.2* | PP5 conf=6.2;PP1 counter 3x=6.0
SMILES | PP1 counter | PP5 primary | Calb FLC | ALR H2O2 inh | CSC inhib | others
c1cc2c(cc1CNc1ccc(N3CCOCC3)cc1)OCO2 | / | / | / | 98.4* | /
O=[N+]([O-])c1cccnc1N1CCC(c2cc(-c3cccc(C(F)(F)F)c3)n[nH]2)CC1 | 4.3 | 10.4* | 0.5 | -3.0 | 122.7* | PP5 conf=4.3;PP1 counter 3x=3.6
COc1cccc(CNc2nc3ccccc3n2CCN2CCCCC2)c1 | 0.0 | 1.8 | 4.3 | 98.7* | -9.9
CCOc1ccc(NC(=S)Nc2ccc3nsnc3c2)cc1 | 10.5 | 11.6* | 1.6 | 14.5 | 3.3 | PP5 conf=49.2*;PP1 counter 3x=3.0
O=c1cc2c(nn1Cc1ccc(Cl)cc1Cl)-c1ccccc1CC2 | 5.6 | 4.3 | -1.2 | -14.9 | 4.1
O=C(Nc1cccc(C(F)(F)F)c1)C(Sc1cccc[n+]1[O-])c1ccccc1 (stereo not drawn) | -7.0 | 2.6 | -7.2 | 78.3* | 5.9
COc1ccc(NC(=O)NC2(C(=O)N3CCCCC3)CCCCC2)cc1 | -0.2 | 0.1 | -4.7 | -0.2 | 10.4
O=C(NCCc1c[nH]c2ccccc12)C(=O)NCC1OCCCN1S(=O)(=O)c1ccc(F)cc1 (stereo not drawn) | 3.0 | 1.6 | -2.7 | 12.3 | -2.8
C/C(=N\Nc1cc(N2CCOCC2)ncn1)c1ccc(O)cc1 | -1.1 | 1.3 | 4.4 | 96.7* | -10.2
O=C(O)c1nnn(-c2cc(C(F)(F)F)cc(C(F)(F)F)c2)c1-c1ccccc1 | 4.5 | 19.9* | 0.2 | -2.3 | -13.4 | PP5 conf=-2.3;PP1 counter 3x=-2.1
O=C(CSc1nnnn1-c1ccc(F)cc1)c1ccc(O)c(O)c1 | 0.5 | -0.8 | 7.5 | 97.5* | -8.0
CCC(CC)c1nnc(NC(=O)c2ccc(S(=O)(=O)N3CCc4ccccc4C3)cc2)s1 | -1.8 | -0.7 | -0.2 | 2.4 | -1.1
COc1ccc(CC(=O)OC(C)CN2CCOCC2)cc1 (stereo not drawn) | -0.2 | 2.2 | 8.2 | -6.3 | -12.7
CCOC(=O)c1c(-c2cccc3ccccc23)csc1NC(=O)C1C2CCC(O2)C1C(=O)O (stereo not drawn) | 6.3 | 10.8* | 0.3 | / | -0.5 | PP5 conf=0.0;PP1 counter 3x=2.4
CCCC(=O)Nc1ccc2nc(SCC(=O)Nc3ccc(N4CCOCC4)c(Cl)c3)sc2c1 | 0.5 | 3.5 | 7.4 | 10.8 | 0.0
Cc1ccc(-c2cc(C(=O)N3CCCc4ccccc43)c3ccccc3n2)cc1 | 1.5 | 2.8 | 5.3 | -30.9 | 32.4
Cc1ccc(N2C(=O)C3C=NNC3C2=O)cc1 (stereo not drawn) | -0.4 | 2.6 | 6.3 | 0.3 | -1.8
Oc1cccc(/C=N/Nc2cc(N3CCCC3)nc(N3CCCC3)n2)c1 | 2.7 | 16.3* | -5.0 | -17.5 | -0.5 | PP5 conf=37.2*;PP1 counter 3x=10.1
COc1cc2nc(SCc3ccc(F)cc3)n(Cc3cccs3)c(=N)c2cc1OC | 0.7 | 5.4 | 23.9 | -3.3 | 0.0
Cc1ccc2c(c1)cc(CN(Cc1ccc3c(c1)OCO3)C(=O)c1cnccn1)c1nnnn12 | -3.3 | 3.8 | -1.1 | 3.0 | -0.7
CC(C)Sc1nsc2nc(=O)c(/C=C3\C=Nc4ccccc43)c(N)n12 | -3.6 | 14.1* | 33.7 | 2.5 | 34.7 | PP5 conf=0.3;PP1 counter 3x=0.9
CC(C)(C)OC(=O)NCCCC[C@H](NC(=O)c1nc[nH]c1C(=O)NC1CCN(C(=O)OC(C)(C)C)CC1)C(=O)OC(C)(C)C | 9.7 | 11.4* | 28.1 | / | -7.7 | PP5 conf=8.8;PP1 counter 3x=9.5
COc1ccc(C(=O)O)cc1NC(=S)NC(=O)/C=C/c1ccc(C(C)C)cc1 | 14.5 | 4.0 | -12.2 | 97.4* | 3.5
O=C(NC1(O)C(=O)c2ccccc2C1=O)c1c(Cl)cccc1Cl | 2.8 | 16.4* | -5.8 | 9.3 | 6.4 | PP5 conf=41.5*;PP1 counter 3x=7.4
COc1ccccc1-c1noc(-c2ccccc2C(=O)Nc2cccnc2)n1 | 2.6 | 10.3* | -30.3 | -8.4 | -8.4 | PP5 conf=-4.1;PP1 counter 3x=-1.6
Nc1ccc(-c2cc(-c3ccc(N)cc3)nc(-c3ccccc3)n2)cc1 | 3.6 | 3.4 | 1.9 | -1.4 | -0.9
O=C(CNC(=O)c1cccs1)OCC(=O)c1ccccc1 | -5.9 | 0.4 | -9.7 | -3.9 | /
